For 40 compounds, inhibition results are on record in ChEMBL document CHEMBL3433997, “St. Jude Leishmania screening dataset” (2016).

The structures appear in SMILES notation.

By inhibition is commonly meant the change of the read-out against control, counted positive when it falls.

The first experiment deals with Solute carrier family 2, facilitated glucose transporter member 1 (Homo sapiens) (UniProt P11166). Nature of the experiment: ST_JUDE_LEISH: Cytotoxicity at 2uM final concentration against transgenic Leishmania Mexicana promastigotes LmGLUT1 that are glucose transport deficient and complemented with the human glucose transporter GLUT1. Activity is measured by DNA content using SYBR green in vitro. The class given is functional.
Chain of Solute carrier family 2, facilitated glucose transporter member 1 (Homo sapiens) (P11166 whole entry): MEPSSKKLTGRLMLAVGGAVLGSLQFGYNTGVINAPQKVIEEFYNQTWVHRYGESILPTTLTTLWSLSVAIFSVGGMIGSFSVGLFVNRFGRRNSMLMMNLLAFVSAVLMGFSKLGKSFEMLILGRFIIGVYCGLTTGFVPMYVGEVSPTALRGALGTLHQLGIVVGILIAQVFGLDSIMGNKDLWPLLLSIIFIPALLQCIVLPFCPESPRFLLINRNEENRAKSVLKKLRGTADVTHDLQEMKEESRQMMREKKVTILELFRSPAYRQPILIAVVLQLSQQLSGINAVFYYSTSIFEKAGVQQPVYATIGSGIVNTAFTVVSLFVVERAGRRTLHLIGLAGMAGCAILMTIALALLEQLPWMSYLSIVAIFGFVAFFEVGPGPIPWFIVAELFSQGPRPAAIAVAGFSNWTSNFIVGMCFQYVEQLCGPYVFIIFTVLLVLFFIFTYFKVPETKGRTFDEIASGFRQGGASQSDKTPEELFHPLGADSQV
Regarding `Cc1ccc(C)c2sc(N(CCCn3ccnc3)C(=O)c3ccco3)nc12`, the inhibition stood at 4.42%.
The same measure, in the same setting: in the case of `Cn1nc(-c2ccc(NC(=O)Nc3cc(C(F)(F)F)cc(C(F)(F)F)c3)c(F)c2)c2cnc(NCCN3CCOCC3)nc21` it was 2.68%; in that of `Cc1cccc(OCC2CCN(c3ncc(C(=O)NC4CC4)cc3Cl)CC2)c1`, 0.26%; in that of `CN(C)Cc1cccc(-c2cnc(N)c(-c3nc4cc(S(C)(=O)=O)ccc4[nH]3)c2)c1`, 2.57%.
For `Cc1ccc(C(C(=O)Nc2ccc(N3CCNCC3)c(Cl)c2)c2ccccc2)cc1` (stereo not given), the inhibition is 4.78%.
On to `Cc1[nH]c(C)c(-c2ccc(-c3ccc(OC(F)(F)F)cc3)nc2)c(=O)c1Cl`, for which the inhibition was -0.94%.
`Cc1cc(N[C@@H](Cc2ccccc2)C(=O)NCc2cccc(F)c2)nc(NCCc2ccc(F)cc2)n1`: the inhibition worked out at 4.47%.
Regarding `CC(=O)Nc1cccc(CNc2cc(C)nc(Nc3ccc(C)cc3)n2)c1`, the inhibition was 9.07%.
With `CCCCNC(=O)[C@H](CC1CCCCC1)NC(=O)c1ccc(O)c(-c2cccc(C(F)(F)F)c2)c1`, the inhibition is 2.16%.
In the case of `NCCCNc1ccnc2cc(Cl)ccc12`, the inhibition is -0.29%.
On to `O=C(/C=C/c1ccc(Cl)c(Cl)c1)NCCCCCN1CCC(NC(=O)c2cc(Cl)ccc2F)CC1`, for which the inhibition was determined as 2.96%.
Same read-out and setting: as for `Cc1[nH]c2ccc(NS(C)(=O)=O)cc2c1C1CCN(CCC2CCN(C(=O)/C=C/c3ccc(Cl)c(Cl)c3)CC2)CC1`, the figure is -0.38%.
For `COc1ccc(CNc2nc(NCc3ccccc3)c3cc(OC)c(OC)cc3n2)cc1OC`, the inhibition worked out at 4.35%.
In the case of `O=C(NCc1ccc(F)cc1)Nc1ccc(-c2cccc(-c3nc4cc(F)ccc4[nH]3)c2)cc1`, the inhibition turned out to be 7.44%.
`Cc1nc2ccc(F)cc2n1C1CCN(C(=O)Cc2ccc(F)c(F)c2)CC1`: the inhibition was -1.6%.
Still for that read-out and setting: in the case of `CS(=O)(=O)c1ccc(CNCc2ccc(-c3ccc(-c4nc5cc(C(F)(F)F)ccc5[nH]4)s3)cc2)cc1` it was 12%; in that of `CC[C@H](C)CNC(=O)c1cncc(-c2cccc(CNCCCc3ccccc3)c2)c1`, 4.76%; in that of `O=C(NCCCc1ccccc1)c1csc(C2CCCN(C(=O)c3ccc(O)c(-c4cccc5ccccc45)c3)C2)n1` (stereo not given), 0.14%.
Regarding `Cn1cncc1-c1ccc2ncnc(Nc3ccc(OCc4ccccc4)cc3)c2c1`, the inhibition worked out at 0.55%.
Turning to `CCNC(=O)N1CCN(c2nc(-c3ccccc3)nc(COC)c2Cc2ccc(C)cc2)CC1`, the inhibition came out at 4.13%.
Turning to `Cc1cc(NCC2CCN(CC3CCCCC3)C2)nc(Nc2ccc(Br)cc2)n1` (stereo not given), the inhibition was 8.49%.
In the case of `c1cc(CNCc2ccc3c(c2)OCO3)cc(-c2cccc(CNc3ccc4ncccc4c3)c2)c1`, the inhibition came out at 0.81%.
Turning to `COc1ccc(CCNc2nc(SCc3ccccc3Cl)nc3ccccc23)cc1OC`, the inhibition is 1.6%.
As to `CCc1nc(N)nc(N)c1-c1ccc(C(C)(C)C)cc1`, the inhibition worked out at 13%.
As to `Cc1ccc(-n2ncc(C(=O)Nc3cc(Cl)cc(Cl)c3)c2C2CCNCC2)cc1C`, the inhibition was 3.26%.

The target in a further experiment is Hexose transporter 1 (Plasmodium falciparum) (UniProt O97467). Nature of the experiment: ST_JUDE_LEISH: Cytotoxicity at 2uM final concentration against transgenic Leishmania Mexicana promastigotes LmPfHT that are glucose transport deficient and complemented with the Plasmodium falciparum hexose transporter. Activity is measured by DNA content using SYBR green in vitro. It is filed as functional.
In the case of `N=c1n(Cc2ccccc2)c2ccccc2n1CC(O)c1ccc(Cl)c(Cl)c1` (stereo not given), the inhibition is 1.71%.
Consider `Brc1ccc(Nc2ccnc3cc(-c4nccs4)ccc23)cc1Oc1ccnc2cc(-c3nccs3)ccc12`, for which the inhibition came to 2.1%.
On to `c1cc(CN2CCN(c3ccncc3)CC2)cc(-c2ccc(-c3nc4ccccc4[nH]3)cc2)c1`, for which the inhibition is 5.17%.
As to `COc1cc(NC(=O)N2CCOC(CCN3CCC(c4ccccc4)CC3)(c3ccc(Cl)c(Cl)c3)C2)cc(OC)c1OC` (stereo not given), the inhibition amounted to 2.95%.
As for `Cc1cc(NC(=O)c2coc3cc(F)c(N4CC(C)N(C)C(C)C4)cc23)ccc1-n1ccnc1` (stereo not given), the inhibition is 1.16%.
Regarding `O=C(/C=C/c1ccc(F)cc1)NC1CCC(CCN2CCc3ccc(-n4cccn4)cc3CC2)CC1` (stereo not given), the inhibition came to 12.9%.
For the compound `CCn1c(Sc2ccc(C#N)c([N+](=O)[O-])c2)nnc1-c1ccc(Cl)cc1`, the inhibition turned out to be 3.08%.
Regarding `CNC(=O)c1ccccc1Nc1nc(Nc2cccc(CS(C)(=O)=O)c2)ncc1C`, the inhibition worked out at 11.9%.
With `Cc1cccc2nc(-c3ccc(-c4ccc(CN5CCOCC5)cc4)cc3)[nH]c12`, the inhibition was 3.46%.
Still for that read-out and setting: as for `O=C(NC1CC1)c1ccc(N2CCC(Cc3ccccc3)CC2)nc1`, the figure is 4.8%; as for `NC1=Nc2ccc(Cl)cc2C1(O)c1ccccc1` (stereo not given), 1.33%; as for `Cc1[nH]c(C)c(-c2ccc(-c3ccccc3C(F)(F)F)nc2)c(=O)c1Br`, 3.67%.
The same measure, in the same setting: in the case of `Cc1ccc(F)c(OCC2CCN(c3ccc(C(=O)NC4CC4)cn3)CC2)c1` it was 2.89%; in that of `O=C(/C=C/c1ccc(Cl)c(Cl)c1)NCCCCCN1CCC(NC(=O)Nc2ccc(F)c(Cl)c2)CC1`, 4.82%.
The same measure, in the same setting: in the case of `CN1CCN(c2ccnc3cc4c(cc23)N(C(=O)Nc2ccc3c(c2)CCCC3=O)CC4)CC1` it was 1.56%.
On to `Cc1ccc(C)c2sc(N(CCCn3ccnc3)C(=O)c3ccco3)nc12`, for which the inhibition is 5.62%.
In the case of `Cn1nc(-c2ccc(NC(=O)Nc3cc(C(F)(F)F)cc(C(F)(F)F)c3)c(F)c2)c2cnc(NCCN3CCOCC3)nc21`, the inhibition was found to be 2.48%.
Consider `Cc1cccc(OCC2CCN(c3ncc(C(=O)NC4CC4)cc3Cl)CC2)c1`, for which the inhibition stood at 5.86%.
Take `CN(C)Cc1cccc(-c2cnc(N)c(-c3nc4cc(S(C)(=O)=O)ccc4[nH]3)c2)c1`: the inhibition amounted to 5.29%.
As for `Cc1ccc(C(C(=O)Nc2ccc(N3CCNCC3)c(Cl)c2)c2ccccc2)cc1` (stereo not given), the inhibition stood at 0.84%.
Turning to `Cc1[nH]c(C)c(-c2ccc(-c3ccc(OC(F)(F)F)cc3)nc2)c(=O)c1Cl`, the inhibition was -0.29%.
Turning to `Cc1cc(N[C@@H](Cc2ccccc2)C(=O)NCc2cccc(F)c2)nc(NCCc2ccc(F)cc2)n1`, the inhibition was determined as 2.55%.
`CC(=O)Nc1cccc(CNc2cc(C)nc(Nc3ccc(C)cc3)n2)c1`: the inhibition was determined as 8.32%.
Take `CCCCNC(=O)[C@H](CC1CCCCC1)NC(=O)c1ccc(O)c(-c2cccc(C(F)(F)F)c2)c1`: the inhibition turned out to be 3.75%.
For `NCCCNc1ccnc2cc(Cl)ccc12`, the inhibition was 1.55%.
Same read-out and setting: as for `O=C(/C=C/c1ccc(Cl)c(Cl)c1)NCCCCCN1CCC(NC(=O)c2cc(Cl)ccc2F)CC1`, the figure is 1.12%; as for `Cc1[nH]c2ccc(NS(C)(=O)=O)cc2c1C1CCN(CCC2CCN(C(=O)/C=C/c3ccc(Cl)c(Cl)c3)CC2)CC1`, -1.33%.
Regarding `COc1ccc(CNc2nc(NCc3ccccc3)c3cc(OC)c(OC)cc3n2)cc1OC`, the inhibition was found to be 5.92%.
For `O=C(NCc1ccc(F)cc1)Nc1ccc(-c2cccc(-c3nc4cc(F)ccc4[nH]3)c2)cc1`, the inhibition was found to be 6.92%.
Still for that read-out and setting: as for `Cc1nc2ccc(F)cc2n1C1CCN(C(=O)Cc2ccc(F)c(F)c2)CC1`, the figure is -1.91%; as for `CS(=O)(=O)c1ccc(CNCc2ccc(-c3ccc(-c4nc5cc(C(F)(F)F)ccc5[nH]4)s3)cc2)cc1`, 10.7%; as for `CC[C@H](C)CNC(=O)c1cncc(-c2cccc(CNCCCc3ccccc3)c2)c1`, 3.06%.
For the compound `O=C(NCCCc1ccccc1)c1csc(C2CCCN(C(=O)c3ccc(O)c(-c4cccc5ccccc45)c3)C2)n1` (stereo not given), the inhibition was -0.18%.
Regarding `Cn1cncc1-c1ccc2ncnc(Nc3ccc(OCc4ccccc4)cc3)c2c1`, the inhibition was found to be 1.48%.
With `CCNC(=O)N1CCN(c2nc(-c3ccccc3)nc(COC)c2Cc2ccc(C)cc2)CC1`, the inhibition was -1.41%.
Regarding `Cc1cc(NCC2CCN(CC3CCCCC3)C2)nc(Nc2ccc(Br)cc2)n1` (stereo not given), the inhibition turned out to be 7.88%.
As to `c1cc(CNCc2ccc3c(c2)OCO3)cc(-c2cccc(CNc3ccc4ncccc4c3)c2)c1`, the inhibition was found to be 1.4%.
As to `COc1ccc(CCNc2nc(SCc3ccccc3Cl)nc3ccccc23)cc1OC`, the inhibition was determined as 3.03%.
On to `CCc1nc(N)nc(N)c1-c1ccc(C(C)(C)C)cc1`, for which the inhibition came out at 3.45%.
In the case of `Cc1ccc(-n2ncc(C(=O)Nc3cc(Cl)cc(Cl)c3)c2C2CCNCC2)cc1C`, the inhibition worked out at 1.43%.
